Compound activity: PubChem, several laboratories
Most compounds without a hit are left out; they make up all but 5.4% or so of the library.
Mdm2 MdmX PPI: inhibitors of human Mdm2/MdmX interaction. O15151+Q00987. SaOS-2 split-luciferase Mdm2/MdmX complementation, luminescence. inhibition, % at 8 µM. hit rate 3% among 330,000. AID 485346;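 active = inhibition of at least 50% at 8 µM in the primary screen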
Target sequence (O15151 whole entry, looked up): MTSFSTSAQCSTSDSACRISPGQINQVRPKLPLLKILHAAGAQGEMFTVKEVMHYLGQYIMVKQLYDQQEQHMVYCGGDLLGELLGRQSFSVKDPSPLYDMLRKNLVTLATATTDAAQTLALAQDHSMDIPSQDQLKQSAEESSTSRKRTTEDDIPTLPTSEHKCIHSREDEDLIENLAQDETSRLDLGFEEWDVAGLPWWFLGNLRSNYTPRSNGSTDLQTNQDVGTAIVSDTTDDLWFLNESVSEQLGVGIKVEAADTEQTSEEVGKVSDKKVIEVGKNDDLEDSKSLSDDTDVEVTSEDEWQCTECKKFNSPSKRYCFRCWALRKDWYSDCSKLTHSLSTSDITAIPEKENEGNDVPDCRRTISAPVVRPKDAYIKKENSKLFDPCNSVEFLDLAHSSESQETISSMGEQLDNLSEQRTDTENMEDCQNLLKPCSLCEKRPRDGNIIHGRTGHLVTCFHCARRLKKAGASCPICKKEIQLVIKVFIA
Target sequence (Q00987 whole entry, looked up): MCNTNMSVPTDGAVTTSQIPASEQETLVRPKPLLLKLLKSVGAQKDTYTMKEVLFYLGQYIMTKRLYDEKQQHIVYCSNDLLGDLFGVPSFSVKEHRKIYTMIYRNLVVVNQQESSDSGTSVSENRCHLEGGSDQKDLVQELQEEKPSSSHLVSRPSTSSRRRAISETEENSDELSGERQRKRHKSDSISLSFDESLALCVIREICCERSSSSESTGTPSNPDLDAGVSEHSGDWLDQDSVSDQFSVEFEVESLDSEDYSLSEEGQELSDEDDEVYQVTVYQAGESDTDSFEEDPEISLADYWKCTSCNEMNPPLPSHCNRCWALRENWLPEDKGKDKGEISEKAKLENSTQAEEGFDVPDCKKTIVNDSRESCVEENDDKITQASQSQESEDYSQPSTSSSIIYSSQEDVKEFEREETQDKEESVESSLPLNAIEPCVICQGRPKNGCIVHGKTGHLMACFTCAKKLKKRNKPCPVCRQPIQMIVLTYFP
SKKanGAS inh: SKKanGAS growth inhibition; S. pyogenes SKKanGAS, kanamycin growth, BacTiter-Glo, 6 h; inhibition, % at 7.5 µM; hit rate 1.3% among 300,000;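 active = mean replicate score, as percent of positive control median, at least 50; inconclusive = mean below 50 but one replicate at or above 50; inactive = mean and every replicate below 50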;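 note: strain carries kanamycin resistance gene driven by streptokinase promoter and grows in 40 µg/ml kanamycin; loss of luminescence reflects streptokinase promoter inhibition or plain growth inhibition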
Beta apoptosis: beta cell apoptosis inhibition; AID 435005; protection from apoptosis, % (concentration not given with the values); hit rate 0.8% among 300,000; INS-1E cytokine-induced death, ATP luminescence, 48 h; percent of positive-control rescue, neutral wells zero;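 active = Every replicate reaches about 75%, or at least half do and their mean reaches it too, limit read from the data; inconclusive = At least half of replicates reach the limit but their mean does not; inactive = Under half of replicates reach the limit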;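 note: higher means more ATP so stronger rescue from cytokine killing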
MPTP inh: blocks calcium-induced mitochondrial swelling; isolated mouse mitochondria, Ca2+ swelling absorbance, 30 min; inhibition, % at 10 µM; hit rate 1.4% among 360,000;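 active = inhibition of 50% or more, scaled per plate between neutral and stimulator controls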
CSC inhib: blocks cancer stem cells. cancer stem cell-like cells viability, luminescence. inhibition, % at 7.5 µM. hit rate 1.1% among 300,000. AID 2717; in the data active = inhibition above about 75%; inconclusive = no clear call, values can overlap the other calls; tested in HMLE shEcad cells
Calb FLC: affects C. albicans growth with fluconazole | growth inhibition, % (no concentration beside the values) | C. albicans CaCi-2 (fluconazole-resistant clinical isolate) + fluconazole, Alamar Blue growth, 48 h | AID 1979 | hit rate 0.57% among 300,000;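 active = growth inhibition above about 58% in most replicates, limit read from the data, passing the limit was not always enough; inconclusive = exactly half the replicates above a set limit; inactive = most replicates below a set limit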;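 note: all wells also contain fluconazole at 8 µg/ml as a sub-toxic cotreatment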
MPTP counter: Rhodamine 123 counter-screen of mitochondrial pore hits; inhibition, % at 10 µM; shares compounds with MPTP inh; isolated mitochondria, membrane potential, Rhodamine 123 fluorescence; hit rate 78% among 5,000; in the data active = inhibition above about 22%
MPTP abs DR: dose response confirmation of mitochondrial permeability transition pore inhibitors; shares compounds with MPTP inh; isolated mitochondria swelling, absorbance; IC50, µM; hit rate 58% among 780; AID 651561; in the data active = IC50 below about 20 µM
MPTP cs DR: active in counter-screen for permeability transition pore inhibitors | shares compounds with MPTP inh | isolated mitochondria counterscreen, fluorescence read-out | IC50, µM | hit rate 49% among 780; in the data active = IC50 below about 80 µM
A number is an active result; i = inactive; ? = inconclusive; nt = no result given.

SMILES	Mdm2 MdmX PPI	SKKanGAS inh	Beta apoptosis	MPTP inh	CSC inhib	Calb FLC	MPTP counter	others
CCc1c(C)nc2ncnn2c1NCCc1ccc(Cl)cc1	i	i	i	90	i	i	40
CN(O)C(=O)Nc1ccc([N+](=O)[O-])cc1	i	i	i	83	i	i	96
CCOc1cc(CNC(C)(C)C)ccc1OCC(=O)Nc1cccc(C(F)(F)F)c1	i	i	i	i	i	i	nt
COc1ccc(Cc2n[nH]c(=S)n2NC(=O)Nc2ccc(Cl)c(Cl)c2)cc1	i	65	i	92	i	i	90
Cc1cccc(C(=O)Nc2ccccc2C(=O)OCC(=O)Nc2ccc(C#N)cc2)c1	i	i	i	77	nt	i	62
CC(=O)Nc1ccc2ccccc2c1	i	i	i	i	i	i	nt
CC(C)CC(=O)NC(Nc1ccc([N+](=O)[O-])cc1)C(Cl)(Cl)Cl (configuration not stated)	i	i	i	90	i	i	96
O=C1CCN(c2ncccc2[N+](=O)[O-])CC1	i	i	i	i	i	i	nt
CCCCCC/C(C)=C1/SC(=S)NC1=O	i	i	nt	83	nt	?	75
CCOC(=O)c1ccc(NC(=O)COC)cc1	i	i	i	i	i	i	nt
O=C(Nc1nnc(-c2ccco2)o1)c1ccc(Br)s1	nt	nt	nt	i	nt	nt	nt
O=S(=O)(c1ccc(Cl)cc1)N1CCN(C(=S)Nc2ccc(F)c(Cl)c2)CC1	i	i	i	85	i	i	88
CCCCn1c(CN2CCN(c3cccc(Cl)c3)CC2)nc2c1c(=O)n(C)c(=O)n2C	i	i	i	i	i	i	nt
O=C(NC(NC(=S)Nc1cc(Cl)ccc1Cl)C(Cl)(Cl)Cl)c1ccco1 (configuration not stated)	i	i	i	82	i	i	73
FC(F)(F)C1=Nc2cccc3cccc(c23)N1	i	nt	nt	103	nt	nt	71
O=C(CSc1ncnc2nc[nH]c12)Nc1ccccc1C(F)(F)F	i	i	i	i	i	i	nt
CC(C)OP(=O)(OC(C)C)C(Nc1ccccc1)c1ccccc1C(F)(F)F (configuration not stated)	i	i	i	i	i	i	nt
CCOC(=O)C1(CCOc2ccccc2)CCN(Cc2ccc(OC)cc2)CC1	nt	i	i	87	i	i	36
Cn1c(=O)c2[nH]c(SCc3cccnc3)nc2n(C)c1=S	nt	nt	nt	i	nt	nt	nt
Cc1ccc(C(=O)NCCc2ccncc2)cc1	i	i	i	i	i	i	nt
O=C(CSc1nnc(-c2ccccc2F)n1C1CC1)Nc1ccc2[nH]c(=O)[nH]c2c1	i	i	i	i	i	i	nt
CC1CCc2c(sc(NC(=O)CSc3nc4c(c(C(F)(F)F)n3)CCc3ccccc3-4)c2C(N)=O)C1 (configuration not stated)	i	i	i	i	i	i	nt
O=C1Nc2cc(C(=O)NCCCN3CCCC3)ccc2S/C1=C/c1cccc(Cl)c1	nt	nt	nt	i	nt	nt	nt
COc1cccc(NC(=O)Nc2cccc(C(=O)O)c2)c1	i	i	i	i	i	i	nt
O=C(COc1ncnc2cc([N+](=O)[O-])ccc12)NC1CCCCC1	i	i	i	i	i	i	nt
SMILES	Mdm2 MdmX PPI	SKKanGAS inh	Beta apoptosis	MPTP inh	CSC inhib	Calb FLC	MPTP counter	others
Cc1onc(-c2c(F)cccc2Cl)c1C(=O)OCc1cnc(Cl)s1	i	i	i	52	i	i	i	MPTP abs DR=i;MPTP cs DR=66
O=C(N/N=C/c1cc(Cl)cc([N+](=O)[O-])c1O)NC12CC3CC(CC(C3)C1)C2	i	50	i	84	82	i	i
Cc1ccc(-n2cc(C(=O)c3cc(Cl)ccc3O)cc(C#N)c2=O)cc1	i	i	i	93.2	i	i	83.7
COC(=O)c1ccc(NC(=O)Nc2ccc(F)cc2F)cc1	i	i	i	85.8	nt	i	95.6
COc1ccc(CN2C(=O)CN=C2Nc2cccc(C)c2C)cc1	i	i	i	i	nt	i	nt
Cc1cccc(C)c1OCC(C)N (configuration not stated)	i	i	i	i	i	i	nt
CCCCC(=O)NC(=S)NNC(=O)c1ccc(Cl)cc1Cl	nt	90	nt	51	nt	i	i	MPTP abs DR=15;MPTP cs DR=i
N#CC(/C(=N/S(=O)(=O)c1cccs1)c1ccccc1)c1nc2ccccc2[nH]1 (configuration not stated)	i	i	i	66	i	i	72
CC(C)C(CCNCc1ccccn1)c1ccc(Cl)cc1 (configuration not stated)	i	i	i	i	i	i	nt
CCOC(=O)c1ccc(NC(=S)NCc2ccco2)cc1	i	i	i	65	i	i	72
O=c1[nH]c(N2CCCCCC2)nc2ncn(Cc3ccccc3)c12	i	i	i	i	i	i	nt
O=C(NC(=S)Nc1ccc(NC(=O)c2ccco2)cc1)c1ccccc1	i	i	i	i	i	i	nt
CC[C@H](C)C1OC(=O)[C@@H](C)[C@@H](CC)NC(=O)[C@H](C)N(C)C(=O)C(C)(C)C(=O)C(C)NC(=O)[C@H](Cc2ccc(OC)cc2)N(C)C(=O)[C@H](C(C)C)N(C)C(=O)CNC(=O)[C@H](CC(C)C)N(C)C(=O)CNC1=O (some centres not stated)	nt	nt	nt	i	nt	nt	nt
COc1ccc(-c2cc(-c3ccccc3)nc(SCC(=O)Nc3ncc(C)s3)c2C#N)cc1	i	i	i	i	i	?	nt
CC(C)Oc1ccccc1/C=N/NC(=O)C1CCCC1	i	i	i	i	i	i	nt
Cc1ccc(S(=O)(=O)N2CCC(C(=O)OCC(=O)NC3(C#N)CCCCC3)CC2)cc1C	i	i	nt	i	i	i	nt
O=S(=O)(Nc1nc2ccccc2s1)c1ccc(Cl)s1	i	i	81	78	i	i	80
Cc1cc(C)n(-c2nc(-c3ccc(Cl)c(Cl)c3)cs2)n1	i	i	i	60	i	i	i	MPTP abs DR=i;MPTP cs DR=i
COC(=O)c1ccccc1COc1cccn2c(N(C)CC3CC3)c(C)nc12	nt	nt	nt	67	nt	nt	97
Cc1ccc(C(=O)NNC(=S)NC(=O)c2ccc(Cl)cc2Cl)cc1	i	98	nt	88	i	i	i
Cc1cc(C)n(CC(=O)N/N=C/c2ccco2)n1	i	i	i	i	i	i	nt
C=CCN1C(=O)/C(=C/c2ccc(OC(C)=O)c(OCC)c2[N+](=O)[O-])SC1=S	nt	77.3	nt	101.9	nt	i	65.2
O=C(Nc1cccc(C(F)(F)F)c1)C(Sc1ncnc2ccccc12)c1ccccc1 (configuration not stated)	i	i	i	60	i	i	68
CCC(=O)c1ccc(OCC(=O)OCC(=O)Nc2ccc(C)c(S(=O)(=O)N3CCCCC3)c2)cc1	i	nt	i	i	i	nt	nt
Cc1ccc(Cl)cc1NC(=O)c1ccccc1OCC(=O)Nc1ccc(Cl)cc1	i	i	i	88	78	i	93
CC(O)CNCCCOc1cccc(Oc2ccccc2)c1 (configuration not stated)	i	i	i	59.9	i	i	i	MPTP abs DR=12.9;MPTP cs DR=i
